Source: PubChem BioAssay
Values joined by “and” are separate entries in the source; they are usually repeats but may differ in a detail not shown here. Equal values may be shown once. Active and inactive are the calls of the source. Unless noted, how the calls were made is not given here. Starred links: 1 amine or outer side, 2 acyl side, 3 side chain; linkers in the order of their positions; H or OH if unused. Positions of bridges follow the written chain, without caps; N, C: chain ends. Non-standard residues stand in square brackets, D forms with d. Residues, ends and D or L forms follow the SMILES beside them. Chains are numbered I, II in the order given. Actinocin(9to1) = Cc1c2oc3c(C)ccc(C(=O)[*:1])c3nc-2c(C(=O)[*:2])c(N)c1=O; NMeV = CN[C@H](C(=O)O)C(C)C; Sar = CNCC(=O)O

Key:
[1] = liver-stage malaria parasite growth inhibition, primary screen, cell-based, HepG2, luciferase luminescence, HepG2 viability (AID 624349; in the data active means parasite load remaining mostly below about 12%, no sharp cut-off; inactive means mostly above about 10%;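 further: 100% = mean of DMSO negative control wells on the same plate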); conditions: P. berghei liver stage in HepG2, luciferase luminescence, concentration not given here; parasite load remaining: stronger effect = lower value; viability: measured here: HepG2 viability without parasites
[2] = Cy5 fluorescence interference with SSB-bound oligo, artefact control for HCV NS3 helicase inhibitor project, biochemical, NIH Clinical Collection, E. coli SSB (AID 743268)
[3] = system: Hepatitis C virus NS3 helicase; assay: HCV NS3 helicase inhibitors, primary screen, biochemical, fluorescence polarization, NIH Clinical Collection (AID 743270); conditions: NS3 helicase binding to Cy5-dT15 DNA, stronger effect = higher value, concentration not given here
[4] = target: Single-stranded DNA-binding protein (Escherichia coli (strain K12)) (UniProt P0AGE0); assay: E. coli SSB displacement from DNA, counter-screen for HCV NS3 helicase inhibitor project, biochemical, fluorescence polarization, NIH Clinical Collection (AID 743271; in the data active means inhibition above about 28%); conditions: stronger effect = higher value, concentration not given here
[5] = fluorescence interference in NS3h assay format, artefact control for HCV NS3 helicase inhibitor project, biochemical, NIH Clinical Collection (AID 743272); conditions: fluorescence interference counterscreen, stronger effect = lower value;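 further: HCV NS3 helicase with a Cy5 labelled single stranded DNA probe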
[6] = system: Neuropilin-2 / VEGF-C interaction (human); assay: inhibitors of NRP2–VEGF-C binding, biochemical, microplate binding format, z-score (AID 743281); conditions: microplate NRP2/VEGF-C binding assay; stronger effect = lower value
[7] = stimulators of nuclear beta-catenin in C2C12, primary screen, imaging, WNT3A-conditioned medium, mouse C2C12, NPC library (AID 1117326; in the data active means nuclear beta-catenin stimulation mostly above about 4.2%, no sharp cut-off; inactive means mostly below about 10%); conditions: stronger effect = higher value
[8] = kinase inhibitors against Plasmodium liver-stage infection, cell-based, known kinase inhibitor set, luminescence, hepatoma host viability (AID 624392); conditions: Plasmodium liver stage in hepatoma cells, luciferase luminescence, concentration not given here; liver cell % of control: measured here: host liver cell viability; parasite % of control: stronger effect = lower value;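 further: infected cells incubated roughly two days before readout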
[9] = system: Hepatitis C virus NS3 helicase; assay: HCV NS3 helicase inhibitors, primary screen, biochemical, fluorescence polarization, LOPAC1280 library (AID 687035; in the data active means inhibition above about 37%); conditions: Purified HCV NS3 helicase, Cy5-dT15 ssDNA binding fluorescence polarization; stronger effect = higher value; concentration not given here
[10] = Cy5 fluorescence quenching or enhancement artefacts, artefact control for HCV NS3 helicase inhibitor project, biochemical, LOPAC1280 (AID 687037); conditions: Cy5-DNA-NS3h complex fluorescence interference counterscreen

| Compound | parasite load remaining [1] | viability [1] | fluorescence ratio [2] | inhibition [3] | inhibition [4] | fluorescence ratio [5] | z-score [6] | nuclear beta-catenin stimulation ([7]; at 10 µM) | nuclear beta-catenin stimulation ([7]; stimulation, at 2 µM) [%] | liver cell % of control [8] | parasite % of control [8] | inhibition [9] | fluorescence ratio (interference) [10] |
| --- | --- | --- | --- | --- | --- | --- | --- | --- | --- | --- | --- | --- | --- |
| O=C(c1ccc(F)cc1)C1CCN(CCn2c(=S)[nH]c3ccccc3c2=O)CC1 | 28.9% (inactive) | 66.9% | 1.05 (inactive) | 10.7% (inactive) | 26.1% (inactive) | 1.06 (inactive) | 0.126 (inactive) | 2.2% (inactive) | -0.2 | – | – | – | – |
| CCc1c2c(nc3ccc(OC(=O)N4CCC(N5CCCCC5)CC4)cc13)-c1cc3c(c(=O)n1C2)COC(=O)[C@]3(O)CC | 136% (inactive) and 106% (inactive) | 95.2% and 90.6% | – | – | – | – | -0.00941 (inactive) | 11.6% (inactive) | 1.5 | – | – | – | – |
| O=C1[C@H]2CCCC[C@H]2C(=O)N1CCCCN1CCN(c2nsc3ccccc23)CC1 | 42.7% (inactive) | 60.1% | 1 (inactive) | 0.4% (inactive) | -2.41% (inactive) | 0.96 (inactive) | -0.553 (inactive) | 10.9% (inactive) | 1 | – | – | – | – |
| Cc1c2oc3c(C)ccc(C(=O)N[C@@H]4C(=O)N[C@H](C(C)C)C(=O)N5CCC[C@H]5C(=O)N(C)CC(=O)N(C)[C@@H](C(C)C)C(=O)O[C@@H]4C)c3nc-2c(C(=O)N[C@@H]2C(=O)N[C@H](C(C)C)C(=O)N3CCC[C@H]3C(=O)N(C)CC(=O)N(C)[C@@H](C(C)C)C(=O)O[C@@H]2C)c(N)c1=O (I: T[dV]P[Sar][NMeV] / II: T[dV]P[Sar][NMeV]; ester I:1-I:C, II:1-II:C; linker I:N-II:N via Actinocin(9to1)) | -0.02% (inactive) | 31.5% | 0.91 (inactive) | 1.53% (inactive) | 2.76% (inactive) | 0.93 (inactive) | -4.03 (active) | 92.5% (active) | 109 | – | – | – | – |
| CCN1CCN(c2cc3c(cc2F)c(=O)c(C(=O)O)cn3C2CC2)CC1 | 29.1% (inactive) and 34.1% (inactive) and 1.73% (inactive) | 97.4% and 66.5% and 68.5% | 1 (inactive) | 0.66% (inactive) | 0.39% (inactive) | 0.97 (inactive) | -0.441 (inactive) | 0.9% (inactive) | 0.3 | – | – | – | – |
| CCc1nn(CCCN2CCN(c3cccc(Cl)c3)CC2)c(=O)n1CCOc1ccccc1 | 9.1% (inactive) and 13.5% (inactive) | 58.6% and 64.5% | 0.98 (inactive) | -1.19% (inactive) | 3.75% (inactive) | 0.99 (inactive) | 0.854 (inactive) | -1% (inactive) | 3 | – | – | – | – |
| COC(=O)C1=C(C)NC(C)=C(C(=O)O[C@@H]2CCCN(Cc3ccccc3)C2)[C@@H]1c1cccc([N+](=O)[O-])c1 | 10.8% (inactive) | 55.9% | 0.96 (inactive) | 3.56% (inactive) | 5.29% (inactive) | 0.94 (inactive) | 1.67 (inactive) | 8.2% (inactive) | 5.8 | – | – | – | – |
| CN(CCOc1ccc(NS(C)(=O)=O)cc1)CCc1ccc(NS(C)(=O)=O)cc1 | 94% (inactive) and 61.2% (inactive) | 70% and 214% | – | – | – | – | -1.11 (inactive) | -0.7% (inactive) | 1.6 | – | – | – | – |
| COc1cc2c(Nc3ccc(Br)cc3F)ncnc2cc1OCC1CCN(C)CC1 | – | – | – | – | – | – | – | -0.3% (inactive) | -0.9 | 42.4% and 45.4% and 52% | 0.285% (inactive) and 8.38% (inactive) and 117% (inactive) | – | – |
| COc1cc(-c2ccc(=O)[nH]n2)ccc1OC(F)F | 107% (inactive) and 103% (inactive) and 31.7% (inactive) | 78.6% and 72.5% | 0.99 (inactive) | -2.77% (inactive) | -0.87% (inactive) | 0.94 (inactive) | -0.623 (inactive) | 2% (inactive) | 0.9 | – | – | – | – |
| O=C(O)/C=C/c1ccc(Cn2ccnc2)cc1 | 92.2% (inactive) and 85.3% (inactive) and 50.2% (inactive) | 79.5% and 65.9% and 102% | 1.05 (inactive) | -2.77% (inactive) | -3.95% (inactive) | 0.97 (inactive) | -0.108 (inactive) | -2.1% (inactive) | 1.2 | – | – | – | – |
| CC(C)(C)NC(=O)[C@@H]1CN(Cc2cccnc2)CCN1C[C@@H](O)C[C@@H](Cc1ccccc1)C(=O)N[C@H]1c2ccccc2C[C@H]1O | 83.6% (inactive) | 71% | – | -1.19% (inactive) | 1.44% (inactive) | 1.02 (inactive) | 0.687 (inactive) | 1.8% (inactive) | 1.7 | – | – | – | – |
| CCOC(=O)OC(C)OC1=C(C(=O)Nc2ccccn2)N(C)S(=O)(=O)c2ccccc21 (stereo not drawn) | 75.6% (inactive) and 16.2% (inactive) | 78.8% and 73% | 0.97 (inactive) | -2.84% (inactive) | -0.39% (inactive) | 0.96 (inactive) | -0.884 (inactive) | 0.7% (inactive) | -0.8 | – | – | – | – |
| CCOC(=O)C1=C(C)NC(C)=C(C(=O)OC)C1c1cccc(Cl)c1Cl (stereo not drawn) | – | – | – | – | – | – | – | 35.8% (inactive) | 7.4 | – | – | -1% (inactive) | 1 (inactive) |
| CCC1(C)CC(=O)NC1=O (stereo not drawn) | – | – | – | – | – | – | – | 0.2% (inactive) | -0.3 | – | – | 0% (inactive) | 1 (inactive) |
| COc1ccc(CN(CCN(C)C)c2ccccn2)cc1 | – | – | – | – | – | – | – | 0.1% (inactive) | 7.7 | – | – | 3% (inactive) | 1 (inactive) |
| Cc1cc(C(C)(C)C)c(O)c(C)c1CC1=NCCN1 | – | – | – | – | – | – | – | 1.6% (inactive) | 2.7 | – | – | -6% (inactive) | 0.9 (inactive) |
| NC(=O)c1ncn([C@@H]2O[C@H](CO)[C@@H](O)[C@H]2O)c1O | – | – | – | – | – | – | – | 3% (inactive) | 2.4 | – | – | -3% (inactive) | 1 (inactive) |
